# In the library only some 2.7% were active in any assay of this set; here they are far more common.
# Nrf2 inh = blocks Nrf2 signaling; Potency, µM (titrated, usually from 46 µM), for inactives: at the highest dose activity change, negative = inhibition, hits mostly inhibitors; A549 ARE-Fluc reporter, luciferase luminescence, 18-24 h; hit rate 2.1% among 360,000; also: potency is read from the fitted curve at half-maximal effect; % is scaled to controls: 0 for no effect and ±100 for the full control effect; nearly all actives have a fitted effect of over 60% in size
#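 A549 ARE_Fluc cells, 5000/well, 5% FBS OPTI-MEM; compounds in dose-response, 18-24 h at 37 °C/5% CO2; CellTiter-Fluor viability read (Ex 405/Em 525), then BugLite luciferase luminescence = Nrf2 activity.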
# Nrf2 ARE act = Nrf2 pathway activation. AREc32 ARE-luciferase reporter (MCF7-derived line), luminescence, 24 h. Potency, µM (highest dose often 46.1 µM), for inactives: top-dose activation, most hits filed as activators. hit rate 0.31% among 410,000; also: potency is read from the fitted curve at half-maximal effect; % of control where 0% means no effect; nearly all actives have a fitted effect of over 65% in size
#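 For detection, Steady-Glo was added and plates sat 30 min at RT; before that, AREc32_Fluc cells grown overnight in OPTI-MEM/5% FBS had been treated with 23 nL compound for 24 hr at 37 deg C.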
# LDHA inh = blocks human lactate dehydrogenase A; P00338; purified LDHA, NADH/diaphorase-resazurin fluorescence; active compounds read low; activity change, % (values are at about 110 or 230 µM); hit rate 0.15% among 480,000; in the data active = activity change below about -30%; inconclusive = mostly about -25% to -30%;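 also: plate controls were DMSO wells for no effect and wells without enzyme for full effect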
#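 LDH5 2 nM; NADH 0.06 mM, pyruvate 0.2 mM; 200 mM Tris pH 7.4, EDTA, Tween-20; 5 min RT. Detection: diaphorase 0.133 mg/mL + resazurin 37 µM, fluorescence ex540/em590 at 0 and 20 min; normalized to enzyme-free and DMSO wells.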
# mIDH1 inhibitor = human IDH1 R132H inhibition. Potency, µM (series often up to 76.6 µM), without a hit: at the highest dose activity change, negative = inhibition, usual class: inhibitors. hit rate 0.093% among 390,000. IDH1-R132H enzyme, NADPH consumption, diaphorase/resazurin fluorescence. O75874. AID 602179; also: potency is read from the fitted curve at half-maximal effect; % is scaled to controls: 0 for no effect and ±100 for the full control effect; nearly all actives have a fitted effect of over 65% in size
# Target sequence (O75874 whole entry R132H, stated change not applied): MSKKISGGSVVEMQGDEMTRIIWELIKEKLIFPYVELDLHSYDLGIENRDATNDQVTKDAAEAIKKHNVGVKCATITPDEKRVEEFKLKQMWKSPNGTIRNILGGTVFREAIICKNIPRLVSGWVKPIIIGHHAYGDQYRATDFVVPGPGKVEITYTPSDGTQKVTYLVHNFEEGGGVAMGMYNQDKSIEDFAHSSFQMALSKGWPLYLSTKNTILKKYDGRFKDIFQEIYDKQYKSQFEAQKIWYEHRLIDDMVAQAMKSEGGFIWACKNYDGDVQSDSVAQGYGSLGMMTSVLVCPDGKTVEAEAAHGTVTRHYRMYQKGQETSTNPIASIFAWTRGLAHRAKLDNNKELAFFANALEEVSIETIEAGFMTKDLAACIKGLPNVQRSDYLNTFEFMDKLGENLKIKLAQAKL
#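 IDH1-R132H (0.5 ug/mL) preincubated 30 min with compound, then NADPH (0.016 mM) and alpha-KG (2 mM) added; 80 min at RT, pH 7.5. Remaining NADPH coupled via diaphorase/resazurin to fluorescence (540/590 nm); concentration-response curves normalized to no-enzyme control.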
# ALOX12 inh = inhibitors of human 12S-lipoxygenase ALOX12. P18054. hit rate 1.1% among 580,000. AID 1671190. purified 12hLO, xylenol orange hydroperoxide absorbance. Potency, µM (titrated, usually from 108 µM), without a hit: top-dose activity change, negative = inhibition, usual class: inhibitors; also: potency is read from the fitted curve at half-maximal effect; % is scaled to controls: 0 for no effect and ±100 for the full control effect
#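 Purified human 12hLO (150 nM final) in 25 mM Hepes, 0.01% Triton X-100, pH 7.0 was preincubated 15 min at room temperature with compound. Then 40 uM arachidonic acid was added, 30 min. Hydroperoxide was read by Fe-XO absorbance ratio 573/405 nm.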
# A549 viability = counter-screen for Nrf2 inhibitors: cytotoxicity in A549 cells | A549 ARE-Fluc cells, CellTiter-Fluor viability, 18-24 h | Potency, µM (doses to about 46 µM), for inactives: at the top dose activity change, negative = cytotoxicity, actives largely listed as inhibitors | hit rate 0.16% among 390,000 | AID 504648; also: potency is read from the fitted curve at half-maximal effect; % is scaled to controls: 0 for no effect and ±100 for the full control effect
#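 A549 ARE_Fluc cells in 5% FBS OPTI-MEM were exposed to compounds in concentration-response for 18-24 h at 37 deg C. Viability was read by CellTiter-Fluor fluorescence (Ex 405/Em 525) after 30 min, before the luciferase read.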
# An asterisk follows results filed as active; ? = inconclusive; . = no result given; ! = not active in a repeat. Unless noted, calls follow the shape of the dose curve; as a rule, active = well fitted curve in the direction sought with a large enough effect; inconclusive = small, poorly fitted or top-dose-only effect, or another doubt; inactive = no such curve, though single readings can be large; an effect the other way counts as inactive or inconclusive.
SMILES,Nrf2 inh,Nrf2 ARE act,LDHA inh,mIDH1 inhibitor,ALOX12 inh,A549 viability
CCCC1=Nc2cc(C(=O)NCCCOCC)ccc2Sc2ccccc21,0%,4%,3,-1%,-15%,?
O=C(Nc1ccccc1)C1CCN(S(=O)(=O)c2ccc3[nH]c4c(c3c2)CCCCC4)CC1,16µM*,-1%,-15,-30%,-15%,-25%
CC(C)COc1ccc(C(=O)Nc2cccc(-c3nc4ccccc4[nH]3)c2)cc1,23µM*,-1%,-8,-12%,-16%,-18%
COc1ccc(OC2CCN(S(=O)(=O)c3ccc(OC)c(OC)c3)CC2)cc1,16µM*,0%,-4,-2%,0%,-15%
Cc1ccccc1/C=C(/C#N)C(=O)c1sccc1C,.,.,9,.,?,.
COc1ccc2c(COC(=O)c3ccccc3C)cc(=O)oc2c1,.,.,6,.,5%,.
COc1ccc(-c2nnc(SCC(=O)N(C)Cc3ccccc3)o2)cc1OC,23µM*,0%,1,-1%,-5%,-13%
CC(C)(C)c1cnnn1-c1ccc(/C=N/Nc2ccc([N+](=O)[O-])cc2)cc1,?,-2%,-4,0%,?,16µM*
Cc1ccc(C)c(S(=O)(=O)N2CCC3(CC2)OCCN3S(=O)(=O)c2cccs2)c1,?,0%,1,-3%,8%,-7%
C/C(=C\C=C\c1ccco1)C(=O)c1ccc(Br)cc1,.,.,?,.,2µM*,.
CCN(C(=O)CSc1ncnc2sc(C)c(C)c12)C1CCS(=O)(=O)C1 (stereo not given),13µM*,0%,-5,-4%,5%,-1%
O=[N+]([O-])c1ccc(S(=O)(=O)NCC(c2cccnc2)N2CCc3ccccc3C2)cc1 (stereo not given),1%,1%,-5,-1%,31%,1%
Cc1cc(C)cc(NC(=O)CN2CCc3cc4c(cc3C2C)OCCCO4)c1 (stereo not given),26µM*,0%,-6,1%,0%,-17%
O=C1Nc2cc3c(cc2C1(O)C(F)(F)F)OCO3 (stereo not given),.,.,-12,.,2%,.
O=C(Nc1cccnc1)c1ccc(Cl)c(S(=O)(=O)N2CCc3ccccc32)c1,?,2%,-9,-11%,-5%,2%
Cc1c(CC(=O)NCCN2CCOCC2)c(=O)oc2c(C)c(O)ccc12,.,.,0,.,-18%,.
O=S(=O)(Nc1nc2ccccc2nc1NCc1ccco1)c1ccc(Cl)cc1,21µM*,8%,-6,7%,7%,-13%
CCC(=O)Nc1ccc(/C(C)=N/O)cc1,.,.,8,.,-8%,.
CN(C)c1ccc(C=c2c3ccccc3n3c2c2ccccc2[n+]3C)cc1,8.2µM*,8%,28,46µM*,5µM*,?
Cc1nn(-c2ccccc2)c(C)c1C(=O)OC(C)C(=O)NC1CCCCC1 (stereo not given),18µM*,1%,3,6%,-10%,-21%
O=C(CSc1nc2ccccc2o1)Nc1ccccc1Oc1ccccc1,.,.,8,.,?,.
O=C(CCNC(=O)c1ccoc1)Nc1ccc(N2CCCC2)nc1,.,.,2,.,7%,.
CC(=O)c1c(C)nc(C2CC2)nc1SCC(=O)NC(C)C(C)C (stereo not given),.,.,5,.,5%,.
O=S1(=O)N=CN(Cc2cccc(Cl)c2)c2cc(C(F)(F)F)ccc21,.,.,2,.,?,.
COc1cc(C#N)ccc1OCC(=O)Nc1ccc(C)c(S(=O)(=O)N2CCOCC2)c1,-29%,3%,-4,2%,-17%,-2%
SMILES,Nrf2 inh,Nrf2 ARE act,LDHA inh,mIDH1 inhibitor,ALOX12 inh,A549 viability
COc1ccc(-c2nc(NC(=O)c3cc(OC)c(OC)c(OC)c3)sc2C)cc1,.,.,-2,.,45µM*,.
Cc1nn(-c2ccc(F)cc2)c(C)c1[C@@H]1C=C[C@@H](NC(=O)CC(C)(C)CC(=O)O)C1,.,.,.,.,20µM*,.
CCC(CC)C(=O)Nc1nnc(S(=O)(=O)N(C)c2cc(C)cc(C)c2)s1,21µM*,2%,-3,6%,-13%,-6%
Cc1ccncc1-c1c(C)nn2c1N(Cc1ccc(C(=O)O)cc1)CCC2,.,.,.,.,16µM*,.
O=C(Nc1ccc(Oc2c(F)c(F)c(F)c(F)c2F)cc1)OC1CCN2Cc3ccccc3N=C12 (stereo not given),23µM*,23%,1,4%,.,21µM*
N#CCCN(C(=O)CSc1nnnn1-c1ccc(O)cc1)c1cccc(Cl)c1,.,.,-13,.,-9%,.
Cc1ccc(NC(=O)CSc2nnc3scc(-c4ccc(Cl)cc4)n23)cc1,11%,4%,-15,.,-21%,-1%
CCN(CC)CCOc1ccc(Br)cc1,2%,0%,-12,4%,?,1%
CCn1c(SCC(=O)Nc2cccc(OC)c2)nnc1-c1ccc(Cl)cc1,26µM*,0%,-11,-7%,15%,-12%
O=C(CSc1ccc(Br)cc1)NCc1ccc(CN2CCCC2)cc1,.,.,6,.,?,.
COCC(=O)O[C@]1(CCN(C)CCCc2nc3ccccc3[nH]2)CCc2cc(F)ccc2[C@@H]1C(C)C,-28%,0%,2,1%,11µM*!,-21%
O=c1cc(NCc2ccco2)c2ccccc2o1,-17%,13µM*,-3,1%,-24%,-3%
CNC(=O)CCc1c(C)nc2c(c(OC)nn2C)c1C,.,.,7,.,14%,.
COc1cc(OC)cc(C(=O)NC2CCc3ccccc32)c1 (stereo not given),.,.,11,.,?,.
COc1ccc(OCC(=O)N/N=C2\CCCCc3ccccc32)cc1,-7%,3%,2,5%,9%,15%
Cc1sc2ncn(CCC(=O)O)c(=O)c2c1C,6%,-1%,-5,4%,0%,-4%
CC(C)=CCNc1ncnc2c1c(C#N)cn2C1OC(CO)C(O)C1O (stereo not given),-7%,-1%,-52*,2%,-6%,-6%
CCOC(=O)Cc1csc(/N=C/c2c(O)n(-c3ccccc3C(F)(F)F)c(=O)c3ccccc23)n1,13µM*,-1%,-2,19%,-11%,-20%
O=C(/C=C/Sc1ccccc1)c1ccc(Cl)cc1,20%,?,2,10%,1%,-25%
CCc1ccc(C(=O)NNc2ccc(F)cc2)cc1,-5%,3%,5,1%,85%,1%
CC1(C)CS(=O)(=O)N(c2ccc(S(=O)(=O)NCCc3ccccc3F)cc2)C1=O,.,.,1,.,-12%,.
NC(=O)c1ccsc1NS(=O)(=O)c1ccc([N+](=O)[O-])cc1,.,.,3,.,14µM*,.
